Data on nine targets can be found in the supplement of paper PMC11732987, “Enantioselective OTUD7B fragment discovery through chemoproteomics screening and high-throughput optimisation” (Communications Chemistry, 2025).

Chain of UniProt O15372 (O15372 whole entry): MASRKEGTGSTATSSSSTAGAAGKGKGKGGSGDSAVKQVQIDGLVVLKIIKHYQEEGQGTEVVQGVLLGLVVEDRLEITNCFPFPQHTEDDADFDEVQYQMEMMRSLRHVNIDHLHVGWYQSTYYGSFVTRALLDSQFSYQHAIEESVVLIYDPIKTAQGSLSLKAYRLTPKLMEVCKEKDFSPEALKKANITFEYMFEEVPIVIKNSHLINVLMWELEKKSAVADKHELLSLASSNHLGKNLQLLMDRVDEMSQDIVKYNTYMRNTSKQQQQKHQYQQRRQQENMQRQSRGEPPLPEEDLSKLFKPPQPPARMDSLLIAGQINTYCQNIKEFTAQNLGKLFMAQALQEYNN
Chain of UniProt Q6GQQ9 (Q6GQQ9 whole entry): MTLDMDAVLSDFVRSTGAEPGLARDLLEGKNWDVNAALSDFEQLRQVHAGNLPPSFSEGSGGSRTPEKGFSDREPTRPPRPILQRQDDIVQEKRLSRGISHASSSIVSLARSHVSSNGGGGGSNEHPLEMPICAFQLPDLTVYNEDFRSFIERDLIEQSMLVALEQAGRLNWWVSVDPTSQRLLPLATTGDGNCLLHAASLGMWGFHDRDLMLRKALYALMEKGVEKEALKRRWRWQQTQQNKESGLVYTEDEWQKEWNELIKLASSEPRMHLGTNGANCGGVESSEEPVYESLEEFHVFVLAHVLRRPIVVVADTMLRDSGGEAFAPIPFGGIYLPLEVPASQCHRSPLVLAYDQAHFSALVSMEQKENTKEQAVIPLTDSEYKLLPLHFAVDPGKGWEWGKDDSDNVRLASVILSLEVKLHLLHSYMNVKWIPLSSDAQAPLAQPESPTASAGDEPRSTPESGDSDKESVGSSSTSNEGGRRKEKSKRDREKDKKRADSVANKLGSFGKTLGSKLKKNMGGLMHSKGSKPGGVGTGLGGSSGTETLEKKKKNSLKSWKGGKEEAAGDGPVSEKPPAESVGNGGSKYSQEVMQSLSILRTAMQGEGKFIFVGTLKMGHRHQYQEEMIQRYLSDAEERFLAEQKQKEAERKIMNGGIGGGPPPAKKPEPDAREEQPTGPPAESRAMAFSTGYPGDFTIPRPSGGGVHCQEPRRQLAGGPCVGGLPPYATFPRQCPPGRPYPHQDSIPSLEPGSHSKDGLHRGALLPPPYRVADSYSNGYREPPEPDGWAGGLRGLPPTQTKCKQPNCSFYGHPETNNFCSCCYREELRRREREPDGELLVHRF
Chain of UniProt Q92560 (Q92560 whole entry): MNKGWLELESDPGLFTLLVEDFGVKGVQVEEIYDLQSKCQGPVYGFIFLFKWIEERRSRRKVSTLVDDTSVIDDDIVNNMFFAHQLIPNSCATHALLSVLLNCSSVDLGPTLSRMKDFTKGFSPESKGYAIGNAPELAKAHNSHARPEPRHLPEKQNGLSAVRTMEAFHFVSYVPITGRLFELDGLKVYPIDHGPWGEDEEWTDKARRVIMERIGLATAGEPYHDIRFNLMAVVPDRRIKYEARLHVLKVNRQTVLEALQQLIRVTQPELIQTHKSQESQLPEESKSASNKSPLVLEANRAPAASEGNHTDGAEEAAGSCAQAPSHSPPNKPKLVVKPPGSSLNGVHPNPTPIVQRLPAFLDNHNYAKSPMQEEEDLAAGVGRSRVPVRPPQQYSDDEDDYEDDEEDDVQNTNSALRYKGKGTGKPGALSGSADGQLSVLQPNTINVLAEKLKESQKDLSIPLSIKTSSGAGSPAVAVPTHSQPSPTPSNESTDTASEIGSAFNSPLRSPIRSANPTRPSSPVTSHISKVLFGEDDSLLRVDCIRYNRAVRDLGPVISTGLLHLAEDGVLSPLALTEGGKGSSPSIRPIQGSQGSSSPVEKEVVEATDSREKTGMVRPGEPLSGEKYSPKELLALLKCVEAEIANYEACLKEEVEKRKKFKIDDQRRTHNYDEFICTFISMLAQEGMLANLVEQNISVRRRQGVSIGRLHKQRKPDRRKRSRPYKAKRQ
Chain of UniProt P54252 (P54252 whole entry): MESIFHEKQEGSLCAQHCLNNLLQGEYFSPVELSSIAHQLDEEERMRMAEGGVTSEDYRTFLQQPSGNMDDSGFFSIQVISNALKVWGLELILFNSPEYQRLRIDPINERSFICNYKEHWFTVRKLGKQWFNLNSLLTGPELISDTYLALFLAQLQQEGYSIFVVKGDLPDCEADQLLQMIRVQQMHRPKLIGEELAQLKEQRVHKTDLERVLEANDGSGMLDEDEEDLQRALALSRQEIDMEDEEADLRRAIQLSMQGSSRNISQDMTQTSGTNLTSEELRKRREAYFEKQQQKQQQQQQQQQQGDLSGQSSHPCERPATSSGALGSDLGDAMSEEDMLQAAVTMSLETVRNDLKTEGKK
Chain of UniProt Q93009 (Q93009 whole entry, looked up): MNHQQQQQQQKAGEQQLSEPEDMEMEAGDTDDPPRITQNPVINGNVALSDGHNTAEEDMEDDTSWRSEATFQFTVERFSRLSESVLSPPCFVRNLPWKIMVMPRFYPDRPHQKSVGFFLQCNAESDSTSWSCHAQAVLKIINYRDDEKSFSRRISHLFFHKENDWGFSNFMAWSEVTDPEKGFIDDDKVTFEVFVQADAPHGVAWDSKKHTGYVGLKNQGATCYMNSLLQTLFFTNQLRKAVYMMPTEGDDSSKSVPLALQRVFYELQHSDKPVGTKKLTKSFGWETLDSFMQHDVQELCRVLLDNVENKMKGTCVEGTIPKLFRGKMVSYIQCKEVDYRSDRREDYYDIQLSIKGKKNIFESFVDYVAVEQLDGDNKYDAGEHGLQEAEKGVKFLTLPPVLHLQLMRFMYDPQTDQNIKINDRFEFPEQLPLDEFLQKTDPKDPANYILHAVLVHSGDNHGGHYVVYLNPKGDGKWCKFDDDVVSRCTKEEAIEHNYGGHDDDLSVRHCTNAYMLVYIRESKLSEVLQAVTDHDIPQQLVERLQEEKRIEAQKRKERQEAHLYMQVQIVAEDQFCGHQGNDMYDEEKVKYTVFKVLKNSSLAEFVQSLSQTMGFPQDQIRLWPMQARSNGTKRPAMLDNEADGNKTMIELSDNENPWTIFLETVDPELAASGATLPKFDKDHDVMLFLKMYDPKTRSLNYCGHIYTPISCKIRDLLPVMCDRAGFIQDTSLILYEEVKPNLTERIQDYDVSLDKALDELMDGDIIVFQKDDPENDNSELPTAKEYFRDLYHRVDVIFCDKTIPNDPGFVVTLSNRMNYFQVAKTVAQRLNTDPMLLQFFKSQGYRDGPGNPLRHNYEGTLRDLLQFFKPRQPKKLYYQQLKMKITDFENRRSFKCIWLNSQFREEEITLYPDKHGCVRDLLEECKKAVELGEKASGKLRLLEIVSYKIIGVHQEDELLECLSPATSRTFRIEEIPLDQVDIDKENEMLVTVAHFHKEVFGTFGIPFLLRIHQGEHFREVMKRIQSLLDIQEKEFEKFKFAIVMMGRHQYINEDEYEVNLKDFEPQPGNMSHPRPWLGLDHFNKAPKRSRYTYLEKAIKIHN
Chain of UniProt Q9Y5T5 (Q9Y5T5 whole entry, looked up): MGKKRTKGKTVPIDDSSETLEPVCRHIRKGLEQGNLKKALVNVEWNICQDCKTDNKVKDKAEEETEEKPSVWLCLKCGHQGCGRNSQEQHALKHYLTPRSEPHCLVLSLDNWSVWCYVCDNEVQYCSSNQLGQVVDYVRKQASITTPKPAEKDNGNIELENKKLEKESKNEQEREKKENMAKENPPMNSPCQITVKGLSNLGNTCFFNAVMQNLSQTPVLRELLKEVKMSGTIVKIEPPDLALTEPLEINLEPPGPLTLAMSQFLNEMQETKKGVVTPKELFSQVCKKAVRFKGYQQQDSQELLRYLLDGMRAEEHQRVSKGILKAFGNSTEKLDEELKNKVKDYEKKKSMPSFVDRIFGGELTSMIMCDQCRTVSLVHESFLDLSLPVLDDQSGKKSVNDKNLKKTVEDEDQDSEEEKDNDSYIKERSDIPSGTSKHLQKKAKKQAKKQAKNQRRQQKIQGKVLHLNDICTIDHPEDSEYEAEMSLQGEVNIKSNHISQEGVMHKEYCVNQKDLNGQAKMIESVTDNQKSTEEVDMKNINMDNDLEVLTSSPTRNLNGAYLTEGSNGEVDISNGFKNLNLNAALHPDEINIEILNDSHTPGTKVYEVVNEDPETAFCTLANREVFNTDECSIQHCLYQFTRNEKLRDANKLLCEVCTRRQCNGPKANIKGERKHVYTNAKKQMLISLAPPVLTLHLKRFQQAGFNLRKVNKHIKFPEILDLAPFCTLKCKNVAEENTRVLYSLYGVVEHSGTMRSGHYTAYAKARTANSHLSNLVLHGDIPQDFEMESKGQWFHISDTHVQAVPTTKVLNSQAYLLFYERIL
Chain of UniProt Q53GS9 (Q53GS9 whole entry): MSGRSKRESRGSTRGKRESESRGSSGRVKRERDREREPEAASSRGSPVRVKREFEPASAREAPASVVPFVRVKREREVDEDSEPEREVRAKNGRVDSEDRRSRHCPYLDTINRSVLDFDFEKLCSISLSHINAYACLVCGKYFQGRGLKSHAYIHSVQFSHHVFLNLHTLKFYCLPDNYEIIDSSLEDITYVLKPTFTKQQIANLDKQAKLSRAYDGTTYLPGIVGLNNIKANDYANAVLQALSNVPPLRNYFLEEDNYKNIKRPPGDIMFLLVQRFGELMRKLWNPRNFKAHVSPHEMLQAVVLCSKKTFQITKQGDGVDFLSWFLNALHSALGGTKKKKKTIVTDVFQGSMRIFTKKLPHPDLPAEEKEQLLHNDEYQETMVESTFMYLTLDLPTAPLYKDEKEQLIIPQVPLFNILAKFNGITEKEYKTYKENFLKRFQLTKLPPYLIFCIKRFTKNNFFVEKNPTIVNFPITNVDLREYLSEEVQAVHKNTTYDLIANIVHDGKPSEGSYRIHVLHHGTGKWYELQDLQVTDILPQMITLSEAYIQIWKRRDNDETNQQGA

Compound in one assay: ClCC(=O)N1CCC(CC#N)C1
Nature of the assay: log2 ratio of Biotin-Ahx-Ub-VS probe labelling (compound/DMSO); higher = less target engagement, active = hit call of the paper (q ≤ 0.05, log2 ratio ≤ -1). The settings on record: compound concentration: 50uM; treatment time: 3 h. On the procedure:
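Round 2 competitive ABPP in HEK293T lysate. Purified HTC-D2B compounds were tested at 50 and 200 µM for 3 h, followed by Biotin-Ahx-Ub-VS enrichment and diaPASEF LC-MS/MS. Values are the average log2 ratio (compound/DMSO) from an unpaired t-test (n=3 treated, n=26 DMSO).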
Regarding USP39 (UniProt Q53GS9), the “log2 ratio of Biotin-Ahx-Ub-VS probe labelling” value (from here on “log2 ratio”) is -0.0848 (inactive).
On the same count and under the same terms, to BAP1 (UniProt Q92560) belongs -0.376 (inactive); to PRPF8 (UniProt Q6P2Q9), 0.045 (inactive).
As for USP16 (UniProt Q9Y5T5), the “log2 ratio” value is -0.133 (inactive).
With ATXN3 (UniProt P54252), the “log2 ratio” value was -0.387 (inactive).
The same measure, in the same setting: to MINDY4 (UniProt Q4G0A6) belongs 0.173 (inactive).
On the same count and under the same terms, to USP7 (UniProt Q93009) belongs -0.141 (inactive); to EIF3H (UniProt O15372), 0.0416 (inactive); to OTUD7B (UniProt Q6GQQ9), -0.339 (inactive).

The assay is the same for the next values; noted with them: compound concentration: 200uM; treatment time: 3 h.
Regarding USP39 (UniProt Q53GS9), the “log2 ratio” value was 0.0939 (inactive).
Still for that read-out and setting: with BAP1 (UniProt Q92560) the figure was -0.502 (inactive).
The same measure, in the same setting: with PRPF8 (UniProt Q6P2Q9) the figure was -0.00376 (inactive); with USP16 (UniProt Q9Y5T5), -0.669 (inactive).
For ATXN3 (UniProt P54252), the “log2 ratio” value is -0.524 (inactive).
Still for that read-out and setting: to MINDY4 (UniProt Q4G0A6) belongs -0.0819 (inactive); to USP7 (UniProt Q93009), -0.201 (inactive).
Still for that read-out and setting: with EIF3H (UniProt O15372) the figure was 0.0793 (inactive); with OTUD7B (UniProt Q6GQQ9), -0.552 (inactive).
